The values that follow come from PubChem BioAssay AID2315 (National Center for Advancing Translational Sciences (NCATS), 2010).

Among all 290,000 compounds or so, about 27,000 (9.3%) were called active. Rule as the data show it: active = inhibition mostly above about 28% (no sharp cut-off); inactive = mostly below about 43%. Many of the other results were omitted from the sample, so actives are more common in it than they were.

The experiment can be described thus: A qHTS for Small Molecule Inhibitors of Shiga Toxin. Also: 0% is about no effect. The note with it: Vero cells, Shiga toxin protein synthesis inhibition reporter; at 38.7 µM, stronger effect = higher value. Background: Quantitative high-throughput screening tests each substance at several concentrations.
Broadly, the inhibition is the change of the read-out against control, counted positive when it falls. `Cc1ccc(S(=O)(=O)c2c[nH]c3ccc(C)cc3c2=O)cc1`: the inhibition was -5.73% (inactive).

For the compound `O=S(=O)(/C=C/c1ccccc1)N1CCNCC1`, the inhibition was -7.81% (inactive).

As to `O=C(N/C(=C/c1ccc(Cl)cc1)C(=O)N1CCCCC1)c1ccco1`, the inhibition is 5.11% (inactive).

For `CCC(C)Sc1nc2c(cnn2-c2ccc(F)cc2)c(=O)[nH]1` (stereo unspecified), the inhibition was -5.58% (inactive).

Regarding `Cc1cc(C)cc(NC(=O)NCc2ccccn2)c1`, the inhibition was -1.91% (inactive).

As to `Cc1ccc(NC(=O)c2oc3ccccc3c2C)c([N+](=O)[O-])c1`, the inhibition was 46.2% (active).

Consider `CSc1ncccc1C(=O)OCc1ccc(Br)cc1`, for which the inhibition was 42% (active).

`Cc1ccc(S/C(=N\S(=O)(=O)c2ccc(Cl)cc2)c2ccccc2)cc1`: the inhibition was 11.1% (inactive).

Regarding `Cc1c(C)c(C)c(S(=O)(=O)NCCc2ccccn2)c(C)c1C`, the inhibition was -12.6% (inactive).

For the compound `CC1CCN(S(=O)(=O)c2ccc3c(ccn3CC(=O)O)c2)CC1`, the inhibition was -22.5% (inactive).

In the case of `CCCn1c(C(O)c2ccc(OCC)cc2)nc2ccccc21` (stereo unspecified), the inhibition was -6.45% (inactive).

Consider `Cn1ccc(=Nc2ccc(NC(=O)c3ccc(N=c4ccn(C)c5ccc([N+](=O)[O-])cc45)cc3)cc2)cc1`, for which the inhibition was -0.904% (inactive).

`CCOC(=O)C1(Cc2ccccc2C)CCCN(S(C)(=O)=O)C1` (stereo unspecified): the inhibition was -1.22% (inactive).

As for `Cc1cccc(NC(=O)COc2ccccc2C)n1`, the inhibition is 99.9% (active).

As for `O=C(Nc1cccc2ccccc12)N1CCN(Cc2ccc3c(c2)OCO3)CC1`, the inhibition was -3.81% (inactive).

As to `O=C1Nc2cc(C(=O)N3CCC(N4CCCCC4)CC3)ccc2S/C1=C\c1ccccc1`, the inhibition is -12.8% (inactive).

As to `O=C(CNC(=O)c1ccco1)OCC(=O)c1ccccc1`, the inhibition was 46.8% (inactive).

As for `COC(=O)CN1C(=O)C(C)(C)Oc2ccc(C(=O)Nc3cccc(OC)c3)cc21`, the inhibition was -0.621% (inactive).

Consider `O=C1/C(=C/c2ccc3c(c2)OCO3)Oc2cc(OCC(=O)N3CC(O)C[C@H]3C(=O)O)ccc21` (stereo partly specified), for which the inhibition is -3% (inactive).

Regarding `CC(=O)c1cccc(NC(=S)N2CCN(S(C)(=O)=O)CC2)c1`, the inhibition was -3.09% (inactive).

As for `O=C(N[C@@H](Cc1ccccc1)C(=O)OCc1ccccc1)c1nc[nH]c1C(=O)N[C@@H](Cc1ccccc1)C(=O)OCc1ccccc1`, the inhibition was -7.22% (inactive).

Take `Cc1ccc2nc(COc3ccc(N(C)S(=O)(=O)c4ccccc4)cc3)cc(=O)n2c1`: the inhibition is 13.5% (inactive).

With `CC(C)(C)OC(=O)N/N=C/c1cn(-c2ccccc2)nc1-c1cccnc1`, the inhibition was -2.23% (inactive).

In the case of `Cc1ccc(S(=O)(=O)N(NC2=NS(=O)(=O)c3ccccc32)C(=O)c2ccccc2)cc1`, the inhibition is -6.05% (inactive).

Consider `O=C(CNC(=O)c1ccc(Br)o1)NCC1CCCO1` (stereo unspecified), for which the inhibition is -17.7% (inactive).

In the case of `N#Cc1ccc(-c2ccc(F)cc2)nc1Sc1ccccc1`, the inhibition was -10% (inactive).

Regarding `O=C(NNS(=O)(=O)c1ccc(F)cc1)C1CCCCC1`, the inhibition is -10.2% (inactive).

As for `COc1ccc(/C(N)=N/OC(=O)Cc2ccccc2)cc1`, the inhibition was 90% (active).

Turning to `COc1cccc(C(=O)Nc2nnc(S(=O)(=O)N(C)c3ccccc3)s2)c1`, the inhibition was 3.08% (inactive).

As to `Nc1ccccc1SC(C[N+](=O)[O-])c1ccccc1` (stereo unspecified), the inhibition was 77.6% (active).

As to `CCc1ccc(Nc2ncc3c(n2)CC(c2ccco2)CC3=O)cc1` (stereo unspecified), the inhibition was 72.5% (active).

With `O=C(COC(=O)c1ccc(F)cc1)NCCCc1ccccc1`, the inhibition is -1.67% (inactive).

`O=C1CCC(=O)N(c2ccccc2)N1`: the inhibition is -5.13% (inactive).

`CCNC(=O)c1cnn(-c2ccccc2)c1-c1ccccc1`: the inhibition is -0.867% (inactive).

In the case of `Cc1cc(OCC(=O)Nc2c(C)n(C)n(-c3ccccc3)c2=O)ccc1[N+](=O)[O-]`, the inhibition is -12.8% (inactive).

`Cc1ccc(C(=O)NCCNC(=O)c2cnccn2)cc1`: the inhibition was 3.15% (inactive).

Take `CCC(NC(=O)C1CCCC1)c1ccc(C)cc1` (stereo unspecified): the inhibition was -3.88% (inactive).

As for `Cc1ccc(S(=O)(=O)NCc2ccc(C(=O)NC3CCC(C)CC3)cc2)cc1` (stereo unspecified), the inhibition was -2.09% (inactive).

Turning to `CCN(CC)S(=O)(=O)c1ccc(N2CCN(C)CC2)c(NC(=O)Nc2ccccc2F)c1`, the inhibition is 19.8% (inactive).

On to `Brc1ccccc1CN1CCC(Cc2ccccc2)CC1`, for which the inhibition is 14.5% (inactive).

`COc1ccc(-c2cc(=O)c3c(O)cc(O[C@@H]4O[C@H](CO[C@@H]5O[C@@H](C)[C@H](O)[C@@H](O)[C@H]5O)[C@@H](O)[C@H](O)[C@H]4O)cc3o2)cc1O`: the inhibition is -12.1% (inactive).

On to `CC1(C(=O)O)CCC(C(=O)Nc2ccc(Cl)c(Cl)c2)C1(C)C` (stereo unspecified), for which the inhibition is -2.66% (inactive).

Consider `O=C(C1CCC1)N1CCN(c2ccccc2)CC1`, for which the inhibition was -2.3% (inactive).

For `Cc1cnc(NC(=O)c2ccc(Cl)nc2)s1`, the inhibition was 109% (active).

`Cc1cnc(C)c(N2CCN(C(=O)C3CCC(=O)N(CCc4cccc(F)c4)C3)CC2)n1` (stereo unspecified): the inhibition is 0.443% (inactive).

Consider `O=C(NCCCN1CCCCCC1)c1ccc(N2CCCC2=O)cc1`, for which the inhibition is 0.987% (inactive).

With `COc1ccc(S(=O)(=O)N2CCOC2CNC(=O)C(=O)NCc2ccc(F)cc2)cc1` (stereo unspecified), the inhibition is -3.23% (inactive).

Regarding `C/C(=N\NC(=O)c1ccccc1F)c1ccccn1`, the inhibition was 61.3% (active).

As to `COc1cc2c(cc1OC)C(C(=O)Nc1cc(C)c(OC)c(C)c1)CC(=O)N2` (stereo unspecified), the inhibition is 7.56% (inactive).

As for `Cc1ccc(OCc2n[nH]c(=S)n2-c2ccc(C)cc2)cc1`, the inhibition was -9.95% (inactive).

As for `COC(=O)/C=C/C(=O)NCc1ccco1`, the inhibition is 18.7% (inactive).

In the case of `O=C(Cn1cnc([N+](=O)[O-])n1)NCCc1ccccc1`, the inhibition was 17.3% (active).

Consider `O=C(N/N=C/c1coc2ccccc2c1=O)c1cc2ccccc2o1`, for which the inhibition was -15.3% (inactive).

Take `CCCc1nc2ccccc2c(=O)n1NC(=O)c1c(O)c2ccccc2[nH]c1=O`: the inhibition is 110% (active).

In the case of `Cc1nnc(N/N=C/c2cccs2)[nH]c1=O`, the inhibition was 3.51% (inactive).

Take `Cc1ccccc1NC(=O)NNC(=O)OC(C)(C)C`: the inhibition is -3.29% (inactive).

In the case of `Cc1ccc(NC(=S)N2CCCC(c3ccccc3)=N2)cc1`, the inhibition was -2.73% (inactive).

Turning to `Cc1cccnc1NC(=O)c1cccc(S(=O)(=O)N2CCN(c3ccc(F)cc3)CC2)c1`, the inhibition is -9.4% (inactive).

In the case of `Cc1ccc(S(=O)(=O)c2nnn3c2nc(N2CCN(c4ccccn4)CC2)c2ccccc23)cc1`, the inhibition was -12% (inactive).

Turning to `CC1CCc2c(sc(NC(=O)c3ccc(Cn4cc(Br)cn4)o3)c2C(N)=O)C1` (stereo unspecified), the inhibition is 14.4% (inactive).

Regarding `COc1ccc(N=Nc2c(-c3ccc(OC)cc3)[nH]oc2=O)cc1`, the inhibition was -1.4% (inactive).

With `Cc1ccc(S(=O)(=O)/N=C(/Nc2ccccn2)c2ccc(Cl)cc2)cc1`, the inhibition is 31.5% (active).

`Cc1ccc(OCCCC(=O)N2CCOCC2)c(C)c1`: the inhibition is 88.9% (active).

Take `CC(=O)Nc1cccc(NC(=O)CSc2nccn2Cc2ccc(F)cc2)c1`: the inhibition is -6.32% (inactive).

For `CC(C)(O)C#Cc1ccc(CN2CCC(CO)(CCc3ccccc3)CC2)cc1`, the inhibition is -5.12% (inactive).

As to `NS(=O)(=O)c1ccc(-c2ccc(/C=C3\SC(=O)NC3=O)o2)cc1`, the inhibition is -1.11% (inactive).

Consider `CC(Cc1cccs1)NC(=O)c1cccc(Cl)c1` (stereo unspecified), for which the inhibition is 62% (active).

Consider `O=C1NC(c2ccccc2)Oc2ccccc21` (stereo unspecified), for which the inhibition was -5.27% (inactive).

Consider `CCCn1c(C(C)Nc2nc(-c3ccc(C)cc3)cs2)nc2cc(Cl)c(N3CCCCC3)cc21` (stereo unspecified), for which the inhibition is -1.11% (inactive).

Regarding `C[C@@H]1O[C@@H](OC[C@H]2O[C@@H](Oc3cc(O)c4c(c3)O[C@H](c3ccc(O)c(O)c3)CC4=O)[C@H](O)[C@@H](O)[C@@H]2O)[C@H](O)[C@H](O)[C@H]1O`, the inhibition was -8.25% (inactive).

For `Cc1ccc(NC(=O)COc2ccc(/C=C3/NC(=O)NC3=O)cc2)cc1`, the inhibition is 8.39% (inactive).

With `COC(=O)c1ccc(CN2CCCC(C(=O)Nc3cccc(-n4cnnn4)c3)C2)cc1` (stereo unspecified), the inhibition was -11.4% (inactive).

As for `CCOC(=O)c1c(C)[nH]c2c1-c1ccccc1C(=O)C2=O`, the inhibition was 31.2% (inactive).

Consider `O=C(OCC(=O)c1cccs1)c1ccc([N+](=O)[O-])o1`, for which the inhibition was 41.9% (inactive).

Consider `Cc1ccsc1/C=N/Nc1ccc(Cl)nn1`, for which the inhibition was 17.1% (inactive).

Consider `Cc1c(NC(=O)CSCc2ccccc2)cccc1C(=O)O`, for which the inhibition is 31.3% (inactive).

As to `Cc1ccc([N+](=O)[O-])cc1S(=O)(=O)N1CCCN(C)CC1`, the inhibition is -3.46% (inactive).

With `CCN(CC)/[N+]([O-])=N/Oc1cc(O/[N+]([O-])=N/N2CCCC2CO)c([N+](=O)[O-])cc1[N+](=O)[O-]` (stereo unspecified), the inhibition was -5.78% (inactive).

With `Cc1cccc(N=C2NN=C(c3c[nH]c4ccccc34)CS2)c1`, the inhibition was 42.1% (active).

Consider `O=C(CC(NC(=O)c1ccccc1)c1ccccc1)Nc1ccc(F)c(F)c1` (stereo unspecified), for which the inhibition is 12.4% (inactive).

Take `Cn1c(CCCOc2ccc(Cl)cc2Cl)n[nH]c1=S`: the inhibition is 57.3% (active).

Regarding `Cc1noc(C)c1COc1cccc(C(=O)Nc2cccnc2)c1`, the inhibition is -6.89% (inactive).

Take `Cc1ccc(O)c(/C=N/NC(=O)COc2ccc3c(C)cc(=O)oc3c2)c1`: the inhibition is 4.79% (inactive).

Consider `CN(C)CCCN(C(=O)c1ccc(S(=O)(=O)N2CCCCCC2)cc1)c1nc2ccc(Br)cc2s1`, for which the inhibition was 0.697% (inactive).

Regarding `C/C(CC(=O)Nc1cccc(F)c1)=N\NC(=O)C(=O)NC1CCCCC1`, the inhibition was -4.86% (inactive).

For the compound `Cc1cc(=O)[nH]c(SCc2cccc(F)c2)n1`, the inhibition was -4.74% (inactive).

In the case of `CC(=O)c1ccc(N2CCN(C(=O)c3ccc4nc[nH]c4c3)CC2)cc1`, the inhibition was 29.9% (active).

For `CCCNC(=O)NCc1ccc(N2CCCC2=O)cc1`, the inhibition is -8.65% (inactive).

Consider `CN(CC(=O)NCCN1CCOCC1)S(=O)(=O)c1ccc(F)cc1`, for which the inhibition is -3.65% (inactive).

Regarding `CN(C(=O)COC(=O)CNC(=O)C12CC3CC(CC(C3)C1)C2)c1ccccc1`, the inhibition was 11.2% (inactive).

As for `CNC(=O)c1ccc2nc(NC(C)=O)sc2c1`, the inhibition was 45.1% (active).

For the compound `CCOc1ccc(-n2c(SCC(=O)Nc3ccc(OC)cc3)nc3sc4c(c3c2=O)CCN(C)C4)cc1`, the inhibition is 4.16% (inactive).

`COc1ccccc1NC(=O)CCC(=O)N1CC(C)Oc2ccc(C)cc21` (stereo unspecified): the inhibition was -1.25% (inactive).

For the compound `COC(=O)c1ccc(NCC(=O)c2ccccc2)cc1`, the inhibition was 85.2% (active).

With `O=S(=O)(c1cccc(S(=O)(=O)N2CCC(n3nnc4ccccc43)CC2)c1)N1CCCCC1`, the inhibition is -25.2% (inactive).

On to `COCCNC(=O)c1ccccc1-c1nc(-c2ccccc2Cl)no1`, for which the inhibition is 79.4% (active).
